Results on 40 compounds are retold here after PubChem BioAssay.

The structures appear in SMILES notation. The source made the active and inactive calls. Unless noted, no stated cut-off is given here; in the data, active means inhibition above about 42%; inactive means the rest.

Test system in one assay: not listed separately
In words: StAR promoter reporter inhibitors, counter-screen for LRH-1 inverse agonist project, cell-based, luminescence, high throughput (AID 651611; in the data active means inhibition above about 28%). The following applies: StAR promoter luciferase reporter counterscreen, at 3.6 µM, active compounds read high.
For the compound `CC1CCCC(C)N1C(=O)COC(=O)CCC1CCCC1` (stereo not given), the inhibition – broadly, the change of the read-out against control, counted positive when it falls – was 3.25% (inactive).
Take `COC(=O)c1ccc(NC(=O)CSc2nncn2-c2cccnc2)cc1`: the inhibition is -6.12% (inactive).
On the same count and under the same terms, the figure for `CC1CC(C)CN(c2cc(N(C)CCO)c([N+](=O)[O-])c3nonc23)C1` (stereo not given) is 13.7% (inactive).
Consider `CCCC(=O)Nc1sc2c(c1C(=O)Nc1ccccn1)CCCC2`, for which the inhibition was -1.01% (inactive).
Regarding `O=C(CSc1nnc(CNC(=O)c2ccccc2F)o1)Nc1ccc2c(c1)OCCO2`, the inhibition was 10.5% (inactive).
Regarding `CC(=O)N1CCc2c(sc(NC(=O)CCS(=O)(=O)c3ccc(C)cc3)c2C#N)C1`, the inhibition is 11.7% (inactive).
Take `O=C(COc1cccc2c1CCNC2=O)Nc1cccc(C(F)(F)F)c1`: the inhibition was 5.78% (inactive).
Consider `Cc1ccc(NC(=O)[C@H](Cc2c[nH]c3ccccc23)NC(=O)[C@@H]2Cc3ccccc3CN2)c(C)c1`, for which the inhibition was 78.4% (active).
Take `COc1ccccc1NC(=O)CN1CCN(CC(=O)Nc2ccc(S(N)(=O)=O)cc2)CC1`: the inhibition was 19.1% (inactive).
Still for that read-out and setting: with `COc1cc(NC(=O)CCl)ccc(=O)c1` the figure was 47.9% (active); with `Cc1cc2ccccn2c1C(=O)c1ccc([N+](=O)[O-])o1`, 41% (active).
Still for that read-out and setting: the figure for `Cc1cc2ncn(/N=C/c3ccc([N+](=O)[O-])s3)c2cc1C` is 12.7% (inactive).
Regarding `Cc1cc(-c2nnc(SCC(=O)Nc3cccc(C)c3C)n2N)n[nH]1`, the inhibition is 5.59% (inactive).
For `CCCc1cc(=O)n2nc(N3CCC(C(=O)N4CCN(c5ccc(OC)cc5)CC4)CC3)sc2n1`, the inhibition was 12.6% (inactive).
Same read-out and setting: with `CCOc1ccccc1C(=O)Nc1cc2c(cc1N1CCCC1)n(CC)c(=O)n2CC` the figure was 52.6% (active).
The same measure, in the same setting: the figure for `CCOCC(=O)Nc1ccc(S(=O)(=O)NCCc2ccccc2)cc1` is 10.5% (inactive); for `Cc1cccc(NC(=O)CSc2nc3[nH]ncc3c(=O)[nH]2)c1C` it is 11.6% (inactive).
As to `COCc1cccc(-c2csc(C(C)(O)c3cccc(OC)c3)n2)c1` (stereo not given), the inhibition is -0.93% (inactive).
The same measure, in the same setting: with `Nn1c(SCC(=O)Nc2c(F)cc(F)cc2Br)nnc1C1CCCCC1` the figure was 6.71% (inactive); with `COc1ccc(-c2ccc(C(=O)NCc3ccncc3)c3occc23)c(C)c1`, 29.2% (active).
Still for that read-out and setting: with `CN(C)C(=O)Cn1c(SCC(=O)Nc2ccc3c(c2)OCO3)nc2ccccc21` the figure was -0.98% (inactive).
Same read-out and setting: the figure for `COc1ccc(NC(=O)CSc2nnc(Cc3ccccc3)c(=O)n2N)c(OC)c1` is 5.02% (inactive); for `C=CCNC(=S)N/N=C(\C)c1ccccn1` it is 89.3% (active); for `CS(=O)(=O)c1ccc(Cl)c(NC(=O)Nc2ccccc2)c1` it is -6.75% (inactive).
Turning to `COC(=O)c1ccc(NC(=O)CSc2nnc(C)n2CC2CCCO2)cc1` (stereo not given), the inhibition was 3.1% (inactive).
For the compound `O=C(Nc1c(Cl)ccc2nsnc12)c1ccc([N+](=O)[O-])o1`, the inhibition was 17.1% (inactive).
The same measure, in the same setting: with `Cc1ccc2[nH]c(C)c(/C=C/c3cc[n+](C)cc3)c2c1` the figure was 39.2% (active); with `O=C(N/N=C/c1c[nH]c2ccccc12)c1[nH]c2ccc(Br)cc2c1-c1ccccc1`, 52.3% (active); with `CC(C)(C)c1ccc(C(=O)Nc2ccc(C(=O)NCc3cccnc3)cc2)cc1`, 82.1% (active).
As to `COc1ccc(N2CCN(C(=O)CSc3nc4ccccc4c(=O)[nH]3)CC2)cc1`, the inhibition is 12.5% (inactive).
For `COc1cc(C(=O)Nc2ccccc2N2CCN(S(C)(=O)=O)CC2)cc(OC)c1OC`, the inhibition is 9.79% (inactive).
Same read-out and setting: the figure for `COc1cc(-c2cc(C(=O)Nc3ccncc3)c3ccccc3n2)cc(OC)c1OC` is 28.4% (active); for `CCOc1ccc(NC(=O)CSc2nc3[nH]ncc3c(=O)[nH]2)cc1` it is 8.84% (inactive); for `Cc1ccc(CN2CCC[C@]3(N[C@H](c4ccc(C(F)(F)F)cc4)[C@@H]4C(=O)N(Cc5ccccc5)C(=O)[C@@H]43)C2=O)cc1` it is -2.71% (inactive).
The same measure, in the same setting: with `CNC(=S)N/N=C/c1cn(Cc2ccc(C)cc2)c2ccccc12` the figure was 2.35% (inactive); with `O=C1CCCN2N=C(SCC(=O)Nc3ccc(Br)cc3)SC2=N1`, -4.32% (inactive); with `O=C(c1cccc(Cl)c1)N1CCCC(c2ccc(Cl)cc2)=N1`, 2.78% (inactive).
`O=C(Nc1ccc2oc(-c3cccnc3)nc2c1)c1ccc([N+](=O)[O-])o1`: the inhibition is 8.01% (inactive).
Still for that read-out and setting: with `CCC(=O)N1CCN(c2ccc(NC(=O)c3ccc([N+](=O)[O-])o3)cc2Cl)CC1` the figure was 13% (inactive); with `Cc1c(C(C)C)c(=O)n(-c2ccc(S(=O)(=O)NC3CCCCC3)cc2)n1C`, 23.7% (inactive).

In the next assay the target is Nuclear receptor subfamily 5 group A member 2 (Homo sapiens) (UniProt O00482). Briefly: NR5A2 activity suppression in reporter cells – cell-based, luminescence, confirmation (AID 651613).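 Further: HEK293T cells co-transfected with LRH-1 and StAR promoter luciferase reporter; 0% = vehicle wells and 100% = parental cells lacking receptor.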 The settings on record: cell-based LRH-1 luciferase reporter, inverse agonism; at 3.6 µM; active compounds read high.
Chain of Nuclear receptor subfamily 5 group A member 2 (Homo sapiens) (O00482 whole entry, looked up): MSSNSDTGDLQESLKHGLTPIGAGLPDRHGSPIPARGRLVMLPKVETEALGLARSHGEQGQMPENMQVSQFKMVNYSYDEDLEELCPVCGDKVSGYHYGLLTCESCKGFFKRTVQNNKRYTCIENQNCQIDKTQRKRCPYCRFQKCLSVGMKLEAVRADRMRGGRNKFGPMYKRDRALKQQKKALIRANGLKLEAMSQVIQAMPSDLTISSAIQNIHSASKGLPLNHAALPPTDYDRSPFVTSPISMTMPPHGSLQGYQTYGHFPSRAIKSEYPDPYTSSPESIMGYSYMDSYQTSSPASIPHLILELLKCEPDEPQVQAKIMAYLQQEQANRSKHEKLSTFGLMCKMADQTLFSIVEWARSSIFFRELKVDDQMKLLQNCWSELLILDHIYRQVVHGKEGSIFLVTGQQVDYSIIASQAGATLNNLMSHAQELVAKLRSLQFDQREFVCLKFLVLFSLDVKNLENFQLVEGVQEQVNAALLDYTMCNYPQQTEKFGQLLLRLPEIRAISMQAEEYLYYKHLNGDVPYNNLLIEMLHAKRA
As for `CC1CCCC(C)N1C(=O)COC(=O)CCC1CCCC1` (stereo not given), the inhibition is 51.2% (active).
On the same count and under the same terms, the figure for `COC(=O)c1ccc(NC(=O)CSc2nncn2-c2cccnc2)cc1` is 44.6% (active); for `CC1CC(C)CN(c2cc(N(C)CCO)c([N+](=O)[O-])c3nonc23)C1` (stereo not given) it is 64.2% (active); for `CCCC(=O)Nc1sc2c(c1C(=O)Nc1ccccn1)CCCC2` it is 47.1% (active).
Still for that read-out and setting: the figure for `O=C(CSc1nnc(CNC(=O)c2ccccc2F)o1)Nc1ccc2c(c1)OCCO2` is 56.9% (active).
On to `CC(=O)N1CCc2c(sc(NC(=O)CCS(=O)(=O)c3ccc(C)cc3)c2C#N)C1`, for which the inhibition was 52.5% (active).
Take `O=C(COc1cccc2c1CCNC2=O)Nc1cccc(C(F)(F)F)c1`: the inhibition was 52.5% (active).
For `Cc1ccc(NC(=O)[C@H](Cc2c[nH]c3ccccc23)NC(=O)[C@@H]2Cc3ccccc3CN2)c(C)c1`, the inhibition is 3.94% (inactive).
With `COc1ccccc1NC(=O)CN1CCN(CC(=O)Nc2ccc(S(N)(=O)=O)cc2)CC1`, the inhibition was 49.8% (active).
In the case of `COc1cc(NC(=O)CCl)ccc(=O)c1`, the inhibition was 64.7% (active).
As for `Cc1cc2ccccn2c1C(=O)c1ccc([N+](=O)[O-])o1`, the inhibition was 68.3% (active).
Still for that read-out and setting: the figure for `Cc1cc2ncn(/N=C/c3ccc([N+](=O)[O-])s3)c2cc1C` is 60% (active).
On the same count and under the same terms, with `Cc1cc(-c2nnc(SCC(=O)Nc3cccc(C)c3C)n2N)n[nH]1` the figure was 53.3% (active); with `CCCc1cc(=O)n2nc(N3CCC(C(=O)N4CCN(c5ccc(OC)cc5)CC4)CC3)sc2n1`, 56.5% (active).
Still for that read-out and setting: with `CCOc1ccccc1C(=O)Nc1cc2c(cc1N1CCCC1)n(CC)c(=O)n2CC` the figure was 48.8% (active); with `CCOCC(=O)Nc1ccc(S(=O)(=O)NCCc2ccccc2)cc1`, 48.3% (active).
`Cc1cccc(NC(=O)CSc2nc3[nH]ncc3c(=O)[nH]2)c1C`: the inhibition was 56.4% (active).
In the case of `COCc1cccc(-c2csc(C(C)(O)c3cccc(OC)c3)n2)c1` (stereo not given), the inhibition was 45.2% (active).
For `Nn1c(SCC(=O)Nc2c(F)cc(F)cc2Br)nnc1C1CCCCC1`, the inhibition was 38.9% (inactive).
Same read-out and setting: with `COc1ccc(-c2ccc(C(=O)NCc3ccncc3)c3occc23)c(C)c1` the figure was 69.7% (active); with `CN(C)C(=O)Cn1c(SCC(=O)Nc2ccc3c(c2)OCO3)nc2ccccc21`, 22.2% (inactive).
The same measure, in the same setting: with `COc1ccc(NC(=O)CSc2nnc(Cc3ccccc3)c(=O)n2N)c(OC)c1` the figure was 51% (active); with `C=CCNC(=S)N/N=C(\C)c1ccccn1`, 95.5% (active).
Turning to `CS(=O)(=O)c1ccc(Cl)c(NC(=O)Nc2ccccc2)c1`, the inhibition is 25.1% (inactive).
On the same count and under the same terms, with `COC(=O)c1ccc(NC(=O)CSc2nnc(C)n2CC2CCCO2)cc1` (stereo not given) the figure was 50.5% (active); with `O=C(Nc1c(Cl)ccc2nsnc12)c1ccc([N+](=O)[O-])o1`, 65.1% (active).
For the compound `Cc1ccc2[nH]c(C)c(/C=C/c3cc[n+](C)cc3)c2c1`, the inhibition is 77.4% (active).
The same measure, in the same setting: with `O=C(N/N=C/c1c[nH]c2ccccc12)c1[nH]c2ccc(Br)cc2c1-c1ccccc1` the figure was 38% (inactive); with `CC(C)(C)c1ccc(C(=O)Nc2ccc(C(=O)NCc3cccnc3)cc2)cc1`, 90.4% (active).
Same read-out and setting: with `COc1ccc(N2CCN(C(=O)CSc3nc4ccccc4c(=O)[nH]3)CC2)cc1` the figure was 46.8% (active).
Same read-out and setting: with `COc1cc(C(=O)Nc2ccccc2N2CCN(S(C)(=O)=O)CC2)cc(OC)c1OC` the figure was 44.5% (active); with `COc1cc(-c2cc(C(=O)Nc3ccncc3)c3ccccc3n2)cc(OC)c1OC`, 40.9% (inactive).
As to `CCOc1ccc(NC(=O)CSc2nc3[nH]ncc3c(=O)[nH]2)cc1`, the inhibition is 56.8% (active).
On the same count and under the same terms, the figure for `Cc1ccc(CN2CCC[C@]3(N[C@H](c4ccc(C(F)(F)F)cc4)[C@@H]4C(=O)N(Cc5ccccc5)C(=O)[C@@H]43)C2=O)cc1` is 24.8% (inactive); for `CNC(=S)N/N=C/c1cn(Cc2ccc(C)cc2)c2ccccc12` it is 46.9% (active); for `O=C1CCCN2N=C(SCC(=O)Nc3ccc(Br)cc3)SC2=N1` it is 49.1% (active).
Same read-out and setting: the figure for `O=C(c1cccc(Cl)c1)N1CCCC(c2ccc(Cl)cc2)=N1` is 49.8% (active); for `O=C(Nc1ccc2oc(-c3cccnc3)nc2c1)c1ccc([N+](=O)[O-])o1` it is 58.1% (active); for `CCC(=O)N1CCN(c2ccc(NC(=O)c3ccc([N+](=O)[O-])o3)cc2Cl)CC1` it is 56.2% (active).
Regarding `Cc1c(C(C)C)c(=O)n(-c2ccc(S(=O)(=O)NC3CCCCC3)cc2)n1C`, the inhibition is 60.6% (active).
